Assay outcomes deposited in PubChem by National Center for Advancing Translational Sciences (NCATS).
MARV entry inh: inhibitors of Marburg virus binding or cell entry | Marburg virus pseudotyped entry inhibition, cell reporter | Potency, µM (doses to about 37.8 µM), most hits filed as inhibitors | actives 1.8% (n = 300,000) | AID 540276; calls by dose curve; tested in HEK293 cells
HCMV inh: blocks human cytomegalovirus replication; activity change, negative = inhibition, % at 57.5 µM; AID 1259415; actives 4.5% (n = 410,000); HFF cells, HCMV-luciferase reporter, 72 h; stronger effect = lower value; in the data active = activity change below about -60%; inconclusive = no clear call, values can overlap the other calls; inactive = above about -39%
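Steps: HFFs plated, 16 h 37C; compounds added; HCMV-luciferase added to MOI 1 PFU/cell; 72 h 37C; OneGlo reagent, 5 min room temperature; luminescence read, normalized to controls.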
FMDV inh: foot and mouth disease virus antiviral activity; AID 1159524; actives 1.2% (n = 410,000); Potency, µM (top dose mostly 57.9 µM), hits mostly inhibitors; FMDV antiviral cell-based qHTS; calls by dose curve; tested in HEK293T cells; note: read-out not given here; nearly all actives have a fitted effect of over 45% in size
HCV inhibitor: inhibitors of hepatitis C virus infection. Huh7.5.1 HCVcc-Cre infection, luciferase reporter, 44 h. Potency, µM (titrated, usually from 41.8 µM), usual class: inhibitors. actives 3.4% (n = 340,000). AID 651820; active = well fitted inhibition curve with a large enough effect; inconclusive = small, poorly fitted or top-dose-only effect, or another doubt; inactive = no such curve, though single readings can be large or run the other way
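Whole-lifecycle infectious HCVcc-Cre system; cells 1,000/well, compound then virus (~0.5 moi) added 4 h after plating, 44 h culture. Luciferase read 15 sec following 15 min substrate incubation, room temp.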
Lassa entry inh: inhibitors of Lassa virus binding or cell entry. actives 1.2% (n = 300,000). AID 540256. Potency, µM (titrated, usually from 37.9 µM), most hits filed as inhibitors. Lassa virus pseudotype entry inhibition, cell reporter; calls by dose curve; tested in HEK293 cells; note: nearly all actives have a fitted effect of over 50% in size
Of the large screens only hits and unclear results are named; the others gave an inactive call. Compounds with a hit are over-represented: about 7.9% of the library has one in this group of screens.

O=C(CNC(=O)c1ccccc1O)N/N=C/c1cc(Br)ccc1OC(=O)/C=C/c1ccco1	MARV entry inh inconclusive, HCMV inh -74, HCV inhibitor inconclusive, Lassa entry inh 5.6µM
CCCC(=O)Nc1ccc(C(=O)/C=C/c2ccc(SC)cc2)cc1	MARV entry inh inconclusive, HCV inhibitor 11.2µM, Lassa entry inh inconclusive
CCN(CC)S(=O)(=O)c1cc(NC(=O)COC(=O)c2c(C)noc2C)ccc1C	HCV inhibitor 14µM (no result: MARV entry inh, Lassa entry inh)
O=C(Nc1ccccc1)Nc1nnc(-c2ccccc2)o1	none
CN(C)CC(O)COC(c1ccc(Cl)cc1)c1ccc(Cl)cc1 (configuration not stated)	MARV entry inh inconclusive, HCMV inh inconclusive, HCV inhibitor 3.2µM, Lassa entry inh inconclusive
CCc1nc(C)c(C(=O)N2CCCC(C(=O)Nc3cccc(-c4cccc(C)c4)c3)C2)o1 (configuration not stated)	MARV entry inh inconclusive, HCV inhibitor 11µM, Lassa entry inh inconclusive
c1cncc(-c2noc(-c3cccc4ccccc34)n2)c1	MARV entry inh inconclusive, HCV inhibitor inconclusive
COc1ccc(CN2CCOc3ccc(CN4CCC(Oc5cccnc5)CC4)cc3C2)cc1	none (no result: MARV entry inh, HCMV inh, HCV inhibitor, Lassa entry inh)
COC1=C(OC)CC2=C(CCN=C2/C(=N\O)C2CCC(OC)C(OC)C2)C1 (configuration not stated)	none (no result: HCMV inh, FMDV inh, HCV inhibitor, Lassa entry inh)
CCCCOc1ccc(C(=O)NCC(=O)NCC(c2ccc(OC)cc2)N2CCCC2)cc1 (configuration not stated)	none
Cc1noc(C)c1NC(=O)N(C)C[C@H]1OCc2cnnn2CCCC(=O)N([C@@H](C)CO)C[C@H]1C	none (no result: MARV entry inh, HCV inhibitor, Lassa entry inh)
CCN(CC)S(=O)(=O)c1cccc(C(=O)N/N=C/c2ccc([N+](=O)[O-])o2)c1	MARV entry inh inconclusive, HCMV inh -60.8, FMDV inh inconclusive, HCV inhibitor inconclusive, Lassa entry inh inconclusive
CC12CC(c3ccccc3O1)N(C(=O)c1ccco1)C(=S)N2c1ccc(F)cc1 (configuration not stated)	MARV entry inh inconclusive, HCV inhibitor 2.8µM, Lassa entry inh inconclusive
COCCN=C1N[C@@H](c2ccc(Br)cc2)C(C(=O)OC)=C(C)N1Cc1ccccc1	HCV inhibitor 3.55µM (no result: MARV entry inh, Lassa entry inh)
Cc1cccc(NC(=O)C2CCN(S(=O)(=O)c3ccc4c(c3)OCCCO4)CC2)n1	MARV entry inh inconclusive, HCMV inh -78.9, FMDV inh inconclusive, HCV inhibitor inconclusive
CCN(CC)S(=O)(=O)c1cc(NC(=O)c2ccccc2OCc2c(C)noc2C)ccc1C	MARV entry inh inconclusive, Lassa entry inh 11µM
COc1ccc(OCC(O)Cn2c(=N)n(CCN3CCOCC3)c3ccccc32)cc1 (configuration not stated)	MARV entry inh inconclusive
Cc1ccc(NCCC(=O)c2cccs2)cc1	none (no result: MARV entry inh, Lassa entry inh)
Cc1cccc(C(=O)N2CCCC(CCC(=O)N3CCN(c4ccccn4)CC3)C2)c1C (configuration not stated)	HCMV inh -86, FMDV inh inconclusive, HCV inhibitor inconclusive (no result: MARV entry inh, Lassa entry inh)
O=C(Nc1cccc(C(F)(F)F)c1)Nc1ccc2snnc2c1	MARV entry inh inconclusive, HCMV inh -104.7, Lassa entry inh inconclusive (no result: HCV inhibitor)
Cc1cccc(C)c1NC(=O)c1c(O)c2ccccc2[nH]c1=O	HCV inhibitor inconclusive (no result: MARV entry inh, Lassa entry inh)
CCOC(=O)C(Cc1ccccc1)C(=O)NCc1cccnc1 (configuration not stated)	none (no result: MARV entry inh, Lassa entry inh)
CC(C)NC(=O)N1Cc2cc(C(=O)NC3CCCC3)nc(-c3cccc(-c4cccnc4)c3)c2[C@@H]1CCO	none (no result: MARV entry inh, HCV inhibitor, Lassa entry inh)
O=C(NNC(=O)c1csc(-c2cccs2)n1)c1ccc(Cl)cc1	HCMV inh -103 (no result: MARV entry inh, HCV inhibitor, Lassa entry inh)
COc1cccc(C(=O)Cn2c(Br)nc3c2c(=O)n(C)c(=O)n3C)c1	none
CCOC(=O)c1ccc2nc(C)c(CCC(C)=O)c(Cl)c2c1	Lassa entry inh inconclusive
CCOCCCNC(=O)/C(C#N)=C/c1ccc([N+](=O)[O-])o1	MARV entry inh inconclusive, HCMV inh -99, FMDV inh 32µM, HCV inhibitor inconclusive, Lassa entry inh inconclusive
O=C(CC[C@H]1O[C@@H](n2ccc(=O)[nH]c2=O)[C@H](O)[C@@H]1O)N[C@H](Cc1ccccc1)C(=O)NCc1ccccc1	none (no result: MARV entry inh, HCV inhibitor, Lassa entry inh)
CCN(CC)C(=O)C1CCCN(Cc2ccccc2)C1 (configuration not stated)	none (no result: FMDV inh)
COc1ccc(CNC(=O)c2ccc3c(Cl)c4c(nc3c2)CCCC4)c(OC)c1	HCMV inh inconclusive, Lassa entry inh inconclusive (no result: HCV inhibitor)
CN(Cc1ccccc1)C(=O)C1CCCN(Cc2ccc(Cl)cc2)C1 (configuration not stated)	MARV entry inh inconclusive, FMDV inh inconclusive, HCV inhibitor 1.4µM, Lassa entry inh inconclusive
Cn1c(=O)n(C)c2cc([N+](=O)[O-])c(N3CCN(S(=O)(=O)c4ccc(C(C)(C)C)cc4)CC3)cc21	MARV entry inh inconclusive, HCMV inh -94.4, HCV inhibitor 14.1µM, Lassa entry inh inconclusive (no result: FMDV inh)
O=C1[C@@H]2[C@H](ON(c3ccccc3)[C@H]2c2ccncc2)C(=O)N1c1ccccc1	none (no result: HCMV inh, FMDV inh, HCV inhibitor, Lassa entry inh)
CC(=O)N1CCN(c2ccc(NC(=O)c3ccc(Br)o3)cc2Cl)CC1	none (no result: MARV entry inh, Lassa entry inh)
CCN(CC)c1ccc(CNc2ccc3c(c2)ncn3C(C)(C)C)cc1	MARV entry inh inconclusive, HCMV inh -68
CC(OC(=O)c1cccc(NS(C)(=O)=O)c1)C(=O)Nc1ccc2c(c1)OCO2 (configuration not stated)	FMDV inh inconclusive, HCV inhibitor 7.1µM
COc1ccccc1-c1nn2c(=O)cc(CN3CCN(C(=O)/C=C/c4ccccc4)CC3)nc2s1	Lassa entry inh inconclusive (no result: MARV entry inh, HCV inhibitor)
CCOc1ccc(-c2cc(-c3nc(-c4cc(OC)c(OC)c(OC)c4)no3)[nH]n2)cc1Cl	none (no result: MARV entry inh, HCV inhibitor)
COc1ccc(S[C@]2(C(=O)N3CCCC3)CC(=O)N(c3ccc(OC)cc3)[C@@H]2c2ccc(OC)cc2)cc1	none (no result: MARV entry inh, FMDV inh, HCV inhibitor, Lassa entry inh)
Cc1ccc(NC(=O)C2CCN(S(=O)(=O)c3ccc4c(c3)OCCCO4)CC2)nc1	HCMV inh -63.0, FMDV inh inconclusive, HCV inhibitor inconclusive
Cc1cc(Br)ccc1OCCCCNCCO	MARV entry inh inconclusive, HCV inhibitor 10µM
O=C(c1ccccc1)N(Cc1nc2ccccc2c(=O)[nH]1)C1CCCC1	none
O=S(=O)(Nc1ccc2c3c(cccc13)CC2)c1ccc(F)cc1	MARV entry inh inconclusive, HCMV inh -61.1
Cc1c(Cc2ccccc2)c(=O)oc2cc(OCC(=O)NCc3ccccn3)ccc12	HCMV inh -63.0, HCV inhibitor inconclusive
Cc1ccc(C2(C)NC(=O)N(CC(=O)N3CCN(S(=O)(=O)c4ccc(Cl)s4)CC3)C2=O)cc1 (configuration not stated)	FMDV inh inconclusive
CCc1nc2cc(C(=O)N3CCC[C@H]3CO)cc(NC(=O)c3ccccc3OC)c2n1C	none (no result: MARV entry inh, HCMV inh, HCV inhibitor, Lassa entry inh)
Cc1ccc(-n2c(SCC(=O)N3Cc4ccccc4CC3C(=O)O)nnc2-c2cccnc2)c(C)c1 (configuration not stated)	none
CCOc1ccc(-c2nnc(SCC(=O)NC(C)(C)C)nc2-c2ccc(OCC)c(OC)c2)cc1OC	MARV entry inh inconclusive, HCV inhibitor inconclusive
COc1ccc(NC(=O)[C@H](C)NC(=O)[C@@H]2Cc3ccccc3CN2C(=O)OC(C)(C)C)cc1	HCMV inh active (no result: MARV entry inh, Lassa entry inh)
Cc1ccc(C)c(N2CCN(C(=O)CCS(=O)(=O)c3ccc4c(c3)CC(=O)N4C)CC2)c1	none (no result: MARV entry inh, HCV inhibitor)
CCCCCC(=O)NC(=S)Nc1ccc(N2CCCCC2)c(Cl)c1	MARV entry inh inconclusive
